The results in this text go back to the supplement of paper PMC9262897, “Low-cost anti-mycobacterial drug discovery using engineered E. coli” (Nature Communications, 2022).

Where a name gives a salt, the structure may show the parent alone. ± gives the standard deviation of the averaged measurements.

Holding throughout (assay): growth (OD600 after 10 h); higher = more growth (less inhibition)
Assay [1] has as its system E. coli TESEC Alr+ wild-type control. As to conditions: compound 0.1 mM; raw OD600 reference: median of DMSO wells 0.241, cell-free background 0.041. The protocol:
(§1)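 TESEC Mtb Alr E. coli, or the Alr+ wild-type control, in 384-well plates with Prestwick library compounds at 0.1 mM and 1% DMSO, across arabinose induction levels of 1E3 to 1E7 nM. Growth is read as OD600 after 10 h at 37 °C in triplicate biological replicates.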

The subject of assay [2] is E. coli TESEC Mtb Alr. To be noted: compound 0.1 mM. The protocol:
as §1

Assay [3] concerns E. coli TESEC Mtb Asd. As to conditions: compound 0.1 mM. The method, then:
(§2)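 TESEC E. coli strains in which the native enzyme is deleted and replaced by arabinose-inducible Mtb Asd, DapB, CysH or TrpD, each grown in its selective medium. Strains were screened against the Prestwick library at 0.1 mM and 1% DMSO in 384-well format at low and high arabinose induction. Growth is read as OD600 after 10 h in triplicate.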

The subject of assay [4] is E. coli TESEC Mtb DapB. To be noted: compound 0.1 mM. The method, then: as §2
Assay [5] deals with E. coli TESEC Alr+ wild-type control. To be noted: compound 0.1 mM; raw OD600 reference: median of DMSO wells 0.49, cell-free background 0.052. The protocol: (§3)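 TESEC Mtb Alr E. coli (ΔaraC ΔtolC ΔentC Δalr ΔdadX, arabinose-inducible Mtb Alr) or the Alr+ wild-type control strain, grown in defined M9-fructose medium without D-alanine in 96-well plates with Prestwick library compounds at 0.1 mM and 1% DMSO. Low Alr induction is 0.1 µM arabinose and high induction is 10 mM arabinose.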

In assay [6] the test system is E. coli TESEC Mtb Alr. As to conditions: compound 0.1 mM. The method, then: as §3
The source holds these as a separate data set.

Where [7] appears, read: arabinose 1000 nM, raw OD600 reference: median of DMSO wells 0.294, cell-free background 0.041.
[8] abbreviates: arabinose 10000 nM, raw OD600 reference: median of DMSO wells 0.264, cell-free background 0.041.
Setting [9] is: arabinose 100000 nM, raw OD600 reference: median of DMSO wells 0.201, cell-free background 0.041.
Where [10] appears, read: arabinose 1000000 nM, raw OD600 reference: median of DMSO wells 0.193, cell-free background 0.041.
[11] abbreviates: arabinose 10000000 nM, raw OD600 reference: median of DMSO wells 0.146, cell-free background 0.041.
[12] abbreviates: arabinose induction (level): High, raw OD600 reference: median of DMSO wells 0.331, cell-free background 0.041.
[13] abbreviates: arabinose induction (level): Low, raw OD600 reference: median of DMSO wells 0.417, cell-free background 0.041.
Where [14] appears, read: arabinose induction (level): High, raw OD600 reference: median of DMSO wells […], cell-free background 0.041.
[15] abbreviates: arabinose induction (level): Low, raw OD600 reference: median of DMSO wells 0.227, cell-free background 0.041.
Where [16] appears, read: arabinose 100 nM, raw OD600 reference: median of DMSO wells 0.413, cell-free background 0.052.
The mark [17] stands for this setting: arabinose 10000000 nM, raw OD600 reference: median of DMSO wells […], cell-free background 0.052.

In the case of `Cc1cc(C(C)(C)C)c(O)c(C)c1CC1=NCCN1` [Oxymetazoline hydrochloride], the growth came to 0.236 ± 0.0092 in assay [1]; 0.302 ± 0.0066 in assay [2] (setting [7]); 0.263 ± 0.014 in assay [2] (setting [8]); 0.196 ± 0.011 in assay [2] (setting [9]); 0.17 ± 0.011 in assay [2] (setting [10]); 0.165 ± 0.011 in assay [2] (setting [11]). Also, the growth in assay [3] (setting [12]) amounted to 0.372 ± 0.07; in assay [3] (setting [13]), 0.416 ± 0.035; in assay [4] (setting [14]), 0.202 ± 0.016; in assay [4] (setting [15]), 0.251 ± 0.028; in assay [5], 0.514 ± 0.062; in assay [6] (setting [16]), 0.414 ± 0.013. In assay [6] (setting [17]), this compound yielded a growth of 0.328 ± 0.011.

For the compound `CN(CCCCCCCCCCN(C)C(=O)Oc1cccc([N+](C)(C)C)c1)C(=O)Oc1cccc([N+](C)(C)C)c1` [Demecarium bromide], the growth in assay [1] is 0.04127 ± 0.00031; in assay [2] (setting [7]) it was 0.0415 ± 0.00053; in assay [2] (setting [8]) it was 0.03993 ± 5.8e-05; in assay [2] (setting [9]), 0.0453 ± 0.0065; in assay [2] (setting [10]) it was 0.03943 ± 0.00023; in assay [2] (setting [11]), 0.0426 ± 0.0012. The growth stood at 0.0473 ± 0.00079 in assay [3] (setting [12]); 0.047 ± 0.0013 in assay [3] (setting [13]); 0.0492 ± 0.00091 in assay [4] (setting [14]); 0.0493 ± 0.0005 in assay [4] (setting [15]); 0.051 ± 0.00093 in assay [5]; 0.0633 ± 0.0063 in assay [6] (setting [16]). In assay [6] (setting [17]), this compound displayed a growth of 0.0536 ± 0.0014.

On to `CCCc1cc(=O)[nH]c(=S)[nH]1` [Propylthiouracil], for which the growth in assay [1] is 0.241 ± 0.0062; in assay [2] (setting [7]), 0.289 ± 0.025; in assay [2] (setting [8]), 0.263 ± 0.0094; in assay [2] (setting [9]), 0.219 ± 0.034; in assay [2] (setting [10]) it was 0.195 ± 0.0092; in assay [2] (setting [11]) it was 0.152 ± 0.0063. The growth in assay [3] (setting [12]) came out at 0.431 ± 0.04; in assay [3] (setting [13]), 0.45 ± 0.047; in assay [4] (setting [14]) it was 0.199 ± 0.0093; in assay [4] (setting [15]) it was 0.194 ± 0.019; in assay [5] it was 0.55 ± 0.1; in assay [6] (setting [16]), 0.41 ± 0.015. This compound also returned a growth in assay [6] (setting [17]) of 0.345 ± 0.043.

In the case of `CCCc1nc(C)c2c(=O)nc(-c3cc(S(=O)(=O)N4CCN(CC)CC4)ccc3OCC)[nH]n12` [Vardenafil], the growth in assay [1] was determined as 0.148 ± 0.0033; in assay [2] (setting [7]), 0.221 ± 0.0081; in assay [2] (setting [8]), 0.26 ± 0.011; in assay [2] (setting [9]) it was 0.18 ± 0.0021; in assay [2] (setting [10]), 0.107 ± 0.0037; in assay [2] (setting [11]) it was 0.126 ± 0.0068. Moreover, the growth was found to be 0.189 ± 0.02 in assay [3] (setting [12]); 0.238 ± 0.052 in assay [3] (setting [13]); 0.151 ± 0.0082 in assay [4] (setting [14]); 0.173 ± 0.018 in assay [4] (setting [15]); 0.55 ± 0.11 in assay [5]; 0.41 ± 0.0051 in assay [6] (setting [16]). The growth in assay [6] (setting [17]) was determined as 0.305 ± 0.014.
